# Hit rate of the full screen: of about 2,700 compounds, about 160 (5.9%) showed an effect of 50% or more. For the sample, strong results were picked, then their nearest neighbours and some compounds at random.
# Target: Nonstructural protein 3 (Zika virus) (UniProt A0A024AXB9)
# Sequence (A0A024AXB9 as listed by the source): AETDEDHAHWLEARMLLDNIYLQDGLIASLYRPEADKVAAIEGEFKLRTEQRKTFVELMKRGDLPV
smiles,measurement,setting,value
O=C(O)c1cc(Cl)ccc1NS(=O)(=O)c1ccc(Oc2ccccc2Cl)cc1,inhibition,"PRVABC59, Concentration 15.0 uM, Number of replicates 2.0, Standard deviation 1.019095961302742 %",25.6%
same,inhibition,"PRVABC59, Concentration 49.5 uM, Number of replicates 2.0, Standard deviation 0.595671862422896 %",67%
same,inhibition,"PRVABC59, Concentration 99.01 uM, Number of replicates 2.0, Standard deviation 0.9962463002636517 %",72.9%
same,inhibition,"PRVABC59, Concentration 198.0 uM, Number of replicates 2.0, Standard deviation 0.4898259529465772 %",64.4%
CC(C)CNC(=O)c1cc(Cl)ccc1NS(=O)(=O)c1ccc(Oc2ccccc2Cl)cc1,inhibition,"PRVABC59, Concentration 49.5 uM, Number of replicates 2.0, Standard deviation 0.3286348250544809 %",58.6%
same,inhibition,"PRVABC59, Concentration 99.01 uM, Number of replicates 2.0, Standard deviation 0.058762822067828895 %",54.7%
same,inhibition,"PRVABC59, Concentration 198.0 uM, Number of replicates 2.0, Standard deviation 2.167677830824169 %",37.6%
O=C(NCC1CC1)c1cc(Cl)ccc1NS(=O)(=O)c1ccc(Oc2ccccc2Cl)cc1,inhibition,"PRVABC59, Concentration 49.5 uM, Number of replicates 2.0, Standard deviation 1.3484995448740613 %",43%
same,inhibition,"PRVABC59, Concentration 99.01 uM, Number of replicates 2.0, Standard deviation 16.06152873020096 %",40.6%
same,inhibition,"PRVABC59, Concentration 198.0 uM, Number of replicates 2.0, Standard deviation 0.4375207024201935 %",45.6%
COC[C@@H](C)CNC(=O)c1cc(Cl)ccc1NS(=O)(=O)c1ccc(Oc2ccccc2Cl)cc1,inhibition,"PRVABC59, Concentration 49.5 uM, Number of replicates 2.0, Standard deviation 0.1936300399043851 %",40.8%
same,inhibition,"PRVABC59, Concentration 99.01 uM, Number of replicates 2.0, Standard deviation 0.11978876131329876 %",39.9%
same,inhibition,"PRVABC59, Concentration 198.0 uM, Number of replicates 2.0, Standard deviation 0.12799289825703533 %",17.9%
Cc1ccc(CNC(=O)c2cc(Cl)ccc2NS(=O)(=O)c2ccc(Oc3ccccc3Cl)cc2)s1,inhibition,"PRVABC59, Concentration 49.5 uM, Number of replicates 2.0, Standard deviation 0.2822395742136887 %",41.1%
same,inhibition,"PRVABC59, Concentration 99.01 uM, Number of replicates 2.0, Standard deviation 0.310134718781715 %",25.2%
same,inhibition,"PRVABC59, Concentration 198.0 uM, Number of replicates 2.0, Standard deviation 2.1364830937799217 %",-9.71%
NCc1cccc(NC(=O)c2cccc(NC(=O)OCc3ccccc3)n2)c1,inhibition,"PRVABC59, Concentration 49.5 uM, Number of replicates 2.0, Standard deviation 2.909357334669415 %",5.59%
same,inhibition,"PRVABC59, Concentration 99.01 uM, Number of replicates 2.0, Standard deviation 2.139765153167162 %",18.9%
same,inhibition,"PRVABC59, Concentration 198.0 uM, Number of replicates 2.0, Standard deviation 5.981167842462736 %",37.7%
CCn1ccnc(N[C@@H](Cc2c[nH]c3ccccc23)C(N)=O)c1=O,inhibition,"PRVABC59, Concentration 49.5 uM, Number of replicates 2.0, Standard deviation 1.4026673489298387 %",18.1%
same,inhibition,"PRVABC59, Concentration 99.01 uM, Number of replicates 2.0, Standard deviation 0.19191044848514063 %",31.5%
same,inhibition,"PRVABC59, Concentration 198.0 uM, Number of replicates 2.0, Standard deviation 0.4743186100928729 %",43.7%
NCc1cccc(NC(=O)[C@H]2Cc3ccccc3N2C(=O)OCc2ccccc2)c1,inhibition,"PRVABC59, Concentration 49.5 uM, Number of replicates 2.0, Standard deviation 1.3458327451813832 %",-2.12%
same,inhibition,"PRVABC59, Concentration 99.01 uM, Number of replicates 2.0, Standard deviation 2.0252321038631718 %",4.14%
same,inhibition,"PRVABC59, Concentration 198.0 uM, Number of replicates 2.0, Standard deviation 4.242354762898987 %",47.3%
NCc1cccc(NC(=O)[C@H]2CCCN(C(=O)OCc3ccccc3)C2)c1,inhibition,"PRVABC59, Concentration 49.5 uM, Number of replicates 2.0, Standard deviation 2.781365363643047 %",3.4%
same,inhibition,"PRVABC59, Concentration 99.01 uM, Number of replicates 2.0, Standard deviation 2.023258788415892 %",8.89%
same,inhibition,"PRVABC59, Concentration 198.0 uM, Number of replicates 2.0, Standard deviation 2.4646681276670943 %",18.5%
NCc1cccc(NC(=O)[C@H]2COC3(CCOCC3)N2C(=O)OCc2ccccc2)c1,inhibition,"PRVABC59, Concentration 49.5 uM, Number of replicates 2.0, Standard deviation 0.9938813563000084 %",5.38%
same,inhibition,"PRVABC59, Concentration 99.01 uM, Number of replicates 2.0, Standard deviation 1.914429893589366 %",19%
same,inhibition,"PRVABC59, Concentration 198.0 uM, Number of replicates 2.0, Standard deviation 1.323095447640423 %",40.3%
NCc1cccc(NC(=O)[C@@H](Cc2c[nH]c3ccccc23)NC(=O)OCc2ccccc2)c1,inhibition,"PRVABC59, Concentration 49.5 uM, Number of replicates 2.0, Standard deviation 3.967037724259516 %",6.59%
same,inhibition,"PRVABC59, Concentration 99.01 uM, Number of replicates 2.0, Standard deviation 5.155513103183051 %",30%
same,inhibition,"PRVABC59, Concentration 198.0 uM, Number of replicates 2.0, Standard deviation 1.4247172313715861 %",61.6%
NCc1cccc(NC(=O)[C@@H](NC(=O)OCc2ccccc2)C2CCCCC2)c1,inhibition,"PRVABC59, Concentration 49.5 uM, Number of replicates 2.0, Standard deviation 3.670746053577507 %",0.383%
same,inhibition,"PRVABC59, Concentration 99.01 uM, Number of replicates 2.0, Standard deviation 4.852210894307134 %",19.8%
same,inhibition,"PRVABC59, Concentration 198.0 uM, Number of replicates 2.0, Standard deviation 0.07712401232790286 %",99.4%
NCc1cccc(NC(=O)[C@@H](NC(=O)OCc2ccccc2)C(C2CCC2)C2CCC2)c1,inhibition,"PRVABC59, Concentration 49.5 uM, Number of replicates 2.0, Standard deviation 1.6304646588102472 %",8.82%
same,inhibition,"PRVABC59, Concentration 99.01 uM, Number of replicates 2.0, Standard deviation 1.5618151976061267 %",76.8%
same,inhibition,"PRVABC59, Concentration 198.0 uM, Number of replicates 2.0, Standard deviation 0.10609407012035098 %",99.1%
COc1cc(COc2cccnc2F)nc(N2CCNCC2)n1,inhibition,"PRVABC59, Concentration 49.5 uM, Number of replicates 2.0, Standard deviation 3.471530038958882 %",9.4%
same,inhibition,"PRVABC59, Concentration 99.01 uM, Number of replicates 2.0, Standard deviation 1.2510762616041597 %",17.8%
same,inhibition,"PRVABC59, Concentration 198.0 uM, Number of replicates 2.0, Standard deviation 5.474495288404173 %",24.4%
CC[C@H]1CCN(c2nccn(CC)c2=O)C1,inhibition,"PRVABC59, Concentration 49.5 uM, Number of replicates 2.0, Standard deviation 1.4176871370399688 %",4.12%
same,inhibition,"PRVABC59, Concentration 99.01 uM, Number of replicates 2.0, Standard deviation 1.8963080974288338 %",10.6%
same,inhibition,"PRVABC59, Concentration 198.0 uM, Number of replicates 2.0, Standard deviation 0.25647537430637324 %",21.7%
CCn1ccnc(N2C[C@@H](O)[C@H](c3c[nH]c4ccccc34)C2)c1=O,inhibition,"PRVABC59, Concentration 49.5 uM, Number of replicates 2.0, Standard deviation 0.5666151507099095 %",7.52%
same,inhibition,"PRVABC59, Concentration 99.01 uM, Number of replicates 2.0, Standard deviation 0.06434104176194275 %",18.6%
same,inhibition,"PRVABC59, Concentration 198.0 uM, Number of replicates 2.0, Standard deviation 0.18264623400765803 %",34.5%
Nc1nc(CN2CCNCC2)nc2ccccc12,inhibition,"PRVABC59, Concentration 99.9 uM, Number of replicates 2.0, Standard deviation 4.738718872161362 %",-7.53%
c1ccc2c([C@H]3CCN(CC[C@H]4CCCO4)C3)c[nH]c2c1,inhibition,"PRVABC59, Concentration 49.5 uM, Number of replicates 2.0, Standard deviation 2.014848974851422 %",6.42%
same,inhibition,"PRVABC59, Concentration 99.01 uM, Number of replicates 2.0, Standard deviation 1.491910771840746 %",12.4%
same,inhibition,"PRVABC59, Concentration 198.0 uM, Number of replicates 2.0, Standard deviation 1.9789597532326375 %",21.4%
O=C(O)c1cccc(NC(=O)c2cccc(OCc3c(Cl)cccc3Cl)c2)c1,inhibition,"PRVABC59, Concentration 49.5 uM, Number of replicates 2.0, Standard deviation 0.05325743212794187 %",8.22%
same,inhibition,"PRVABC59, Concentration 99.01 uM, Number of replicates 2.0, Standard deviation 0.43176580313712193 %",15.3%
same,inhibition,"PRVABC59, Concentration 198.0 uM, Number of replicates 2.0, Standard deviation 0.7170736679224038 %",28.4%

# From ChEMBL document CHEMBL5606458, “ASAP - ZIKV NS2B-NS3 protease fluorescence single point” (2024)
